High-throughput results from PubChem.
Sampled rows, rich in hits. Any-hit rate of the full collection: about 3%.
Fh CTSL1 inh: cathepsin L1 inhibition, PFM18AAP counter-screen | recombinant F. hepatica cathepsin L1, Z-Leu-Arg-MCA fluorescence | inhibition, % at 5.96 µM | actives 0.49% (n = 300,000) | AID 1906;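 active = inhibition above the mean of all tested compounds plus 3 SD, set per screening campaign, cut at about 17% in these data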;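 also: 0% = plate median of test compound wells and 100% = 1 µM Z-Phe-Ala-diazomethylketone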
PAFAH1B3 FP inh: blocks human PAF acetylhydrolase 1B catalytic subunit 3 | Q15102 | recombinant PAFAH1B3, FP-rhodamine probe, fluorescence polarization | inhibition, % at 3.39 µM | actives 0.28% (n = 340,000) | AID 492972;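 active = inhibition above the screen-wide average of all tested compounds plus 3 SD, cut at about 25% in these data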;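 also: 0% = enzyme with DMSO only and 100% = wells lacking PAFAH1B3 protein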
PAFAH2 FP inh: inhibitors of human PAFAH2. actives 0.99% (n = 340,000). inhibition, % at 3.39 µM. recombinant PAFAH2, FP-rhodamine activity probe, fluorescence polarization;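 active = inhibition above the mean over all tested compounds plus 3 SD, cut at about 30% in these data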;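 also: inhibitors block probe labeling of enzyme so polarization drops; 0% = enzyme with DMSO and 100% = wells lacking PAFAH2 protein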
PAFAH1B2 inh: inhibitors of human PAFAH1B2 | recombinant PAFAH1B2, FP-rhodamine activity probe, fluorescence polarization | inhibition, % at 3.39 µM | actives 1.2% (n = 340,000) | AID 492953;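 active = inhibition above the mean of all tested compounds plus 3 SD, cut at about 24% in these data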;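 also: 0% = enzyme with DMSO and 100% = wells lacking PAFAH1B2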
PP5 inh: blocks human protein phosphatase 5 activity; AID 1987; actives 0.18% (n = 320,000); purified PP5c, OMFP substrate fluorescence; inhibition, % at 6.7 µM; P53041;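 active = inhibition above the campaign's mean inhibition across all tested compounds plus 3 SD, cut at about 9.5% in these data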;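 also: 0% = DMSO only and 100% = 100 µM cantharidin control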
Target sequence (P53041 whole entry, looked up): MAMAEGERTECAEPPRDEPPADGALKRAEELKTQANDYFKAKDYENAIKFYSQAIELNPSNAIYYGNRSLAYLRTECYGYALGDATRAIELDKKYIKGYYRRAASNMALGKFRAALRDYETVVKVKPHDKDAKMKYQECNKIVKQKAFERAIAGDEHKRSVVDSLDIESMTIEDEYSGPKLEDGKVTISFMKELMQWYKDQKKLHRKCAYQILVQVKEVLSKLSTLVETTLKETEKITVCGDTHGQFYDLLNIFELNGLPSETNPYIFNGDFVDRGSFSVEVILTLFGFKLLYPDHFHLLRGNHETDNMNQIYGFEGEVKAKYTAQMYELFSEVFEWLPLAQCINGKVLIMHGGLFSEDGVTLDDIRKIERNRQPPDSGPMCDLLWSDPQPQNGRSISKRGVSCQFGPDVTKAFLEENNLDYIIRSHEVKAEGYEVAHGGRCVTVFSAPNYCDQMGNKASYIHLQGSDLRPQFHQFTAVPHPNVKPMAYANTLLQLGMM
pPAFAH inh: inhibitors of human plasma PAF acetylhydrolase (pPAFAH) | actives 1.5% (n = 330,000) | recombinant pPAFAH, FP-rhodamine probe fluorescence polarization | AID 463082 | inhibition, % at 3.39 µM | Q13093;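 active = inhibition above the mean inhibition across the screen plus 3 SD, cut at about 25% in these data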;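 also: inhibitors block binding of the rhodamine activity-based probe so polarization drops; 0% = enzyme with DMSO and 100% = wells lacking pPAFAH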
pPAFAH confirm: confirmation of human plasma PAF acetylhydrolase (pPAFAH) inhibitors; shares compounds with pPAFAH inh; recombinant pPAFAH, FP-Rh probe fluorescence polarization; inhibition, % at 3.39 µM; actives 72% (n = 2,300);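 active = mean inhibition of the triplicate above the hit cutoff set for the earlier primary screen, cut at about 25% in these data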;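 also: 0% = enzyme with DMSO and 100% = wells lacking pPAFAH enzyme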
PAFAH2 confirm: confirmation of human PAFAH2 inhibitors; shares compounds with PAFAH2 FP inh; recombinant PAFAH2, FP-rhodamine activity probe, fluorescence polarization; inhibition, % at 3.39 µM; actives 65% (n = 2,300); AID 493030;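 active = mean inhibition over three repeats above a set limit taken from the earlier primary screen, cut at about 30% in these data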;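 also: inhibitor blocks binding of rhodamine activity probe so polarization falls; 0% = enzyme with DMSO and 100% = wells lacking PAFAH2 protein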
* hit, by the source's call; nt = not tested or not shown.

SMILES	Fh CTSL1 inh	PAFAH1B3 FP inh	PAFAH2 FP inh	PAFAH1B2 inh	PP5 inh	pPAFAH inh	PAFAH2 confirm	others
CC[C@H](C)/C=C(C)/C=C/C1=CC2=C(Cl)C(=O)[C@@](C)(OC(C)=O)C(=O)C2=CO1	0	12	45*	16	1	79*	nt	pPAFAH confirm=79*
Cc1cc(OCC(=O)N2C[C@H]3C[C@@H](C2)c2cccc(=O)n2C3)c2c(C)cc(=O)oc2c1	7	6	38*	0	1	5	-3
O=C(O)C1C(C(=O)O)C2(Cl)C(Cl)=C(Cl)C1(Cl)C2(Cl)Cl (centres undefined)	nt	4	28	6	0	-2	nt
COC(=O)C1=C(c2ccc(-c3ccccc3)c(F)c2)C[C@@H]2CC[C@H]1N2C(=O)N1CCc2cc(OC)c(OC)cc2C1	nt	-2	1	-1	5	4	nt
Oc1c(Cl)cccc1Cc1cc(Cl)cc(Cl)c1O	nt	6	37*	5	nt	nt	25
Cc1cc(C(=O)OCC(=O)Nc2ccc(F)cc2)c(C)n1C1CC1	nt	5	43*	0	1	7	25
O=P(NC(c1ccccc1)c1ccccc1)(Oc1ccccc1)Oc1ccccc1	3	1	-2	-3	2	8	nt
CCC(C)N1C(=O)/C(=C\c2cc3c4c(c2)CCCN4CCC3)C(=O)NC1=S (centres undefined)	-1	-5	36*	11	-1	3	20
COc1ccc(/C=C2\C(=O)NC(=S)N(C)C2=O)cc1C	-4	4	35*	3	-1	0	0
CC(C)(C)N1CC(C(=O)c2ccccc2)C1c1ccccc1 (centres undefined)	nt	-2	-5	-1	nt	nt	nt
COc1ccc(C(O)P(=O)(Oc2ccccc2)Oc2ccccc2)cc1 (centres undefined)	1	5	33*	-1	0	-2	18
COc1ccccc1NC(=O)COC(=O)c1cc(C)n(C2CC2)c1C	nt	2	4	2	nt	3	nt
N#Cc1ccccc1Cn1cc(C(=O)c2ccccc2F)c2ccccc21	0	5	-2	-6	2	72*	nt	pPAFAH confirm=79*
CC(C)NC(=O)Cn1cc(C(=O)c2ccccc2F)c2ccccc21	-1	-6	-9	1	1	0	nt
CC1CCN(C(CC(=O)c2ccccc2)C(=O)c2ccccc2)CC1 (centres undefined)	nt	-6	1	4	nt	nt	nt
OC[C@@H](O)CCl	-5	nt	nt	nt	0	3	nt
CC(C)N1CCN(Cc2cccc([N+](=O)[O-])c2)CC1	-5	5	117*	9	1	6	5
Cc1cc(/C=C2\C(=O)NC(=O)N(Cc3ccccc3Cl)C2=O)c(C)n1-c1ccc(C(=O)O)cc1	-3	-1	34*	5	0	11	24
Cn1cc(/C=C2\C(=O)NC(=O)N(c3ccccc3)C2=O)c2ccccc21	8	7	39*	5	-1	-1	36*
N#Cc1ccccc1Cn1cc(C(=O)c2cccs2)c2ccccc21	6	2	-4	-3	1	72*	nt	pPAFAH confirm=75*
CN1C(=O)C(=Cc2ccc(Sc3ccccc3)o2)C(=O)N(C)C1=O	0	3	14	5	3	-1	nt
C=CCOC(=O)C1C(C(=O)O)C2(Cl)C(Cl)=C(Cl)C1(Cl)C2(Cl)Cl (centres undefined)	nt	8	31*	21	nt	nt	21
CNc1ccc2oc(C[C@H]3O[C@@]4(CC[C@H]3C)O[C@H]([C@H](C)C(=O)c3ccc[nH]3)[C@H](C)C[C@H]4C)nc2c1C(=O)O	4	10	-1	4	5	38*	nt	pPAFAH confirm=8
CCC(CO)NC(=O)C1C=C2c3cccc4[nH]cc(c34)CC2N(C)C1 (centres undefined)	1	15	1	0	-1	4	nt
CN(C)C1C(=O)C(C(N)=O)=C(O)C2(O)C(=O)C3=C(O)c4c(O)cccc4C(C)(O)C3C(O)C12 (centres undefined)	4	26*	26	10	4	73*	nt	pPAFAH confirm=7
SMILES	Fh CTSL1 inh	PAFAH1B3 FP inh	PAFAH2 FP inh	PAFAH1B2 inh	PP5 inh	pPAFAH inh	PAFAH2 confirm	others
COc1ccc(-c2nc3ccccc3c(=O)n2-c2ccc(OC)cc2)cc1	-5	1	4	-1	0	1	nt
CCc1ccc(N2C(=O)NC(=O)/C(=C\c3cccn3CCOc3ccc(C(C)C)cc3)C2=O)cc1	0	3	20	16	0	2	nt
Cc1ccsc1/C=C1\C(=O)NC(=S)N(C)C1=O	3	0	1	3	1	3	nt
CCc1sc(C(=O)N2CCC3(CC2)OCCO3)cc1Br	-2	1	-3	3	0	10	nt
Cc1cc(C=C2C(=O)NC(=S)NC2=O)c(C)n1C1CCCC1	-7	10	34*	12	0	10	15
C=CCN1C(=O)/C(=C/c2cc(C)n(-c3cccnc3)c2C)C(=O)NC1=S	0	-1	31*	8	-1	7	10
Cn1cc(C(=O)OCC(=O)NC2(C#N)CCCC2)c2ccccc21	nt	3	65*	0	3	10	49*
CC1[C@H]2Cc3ccc(O)cc3[C@]1(C)CCN2C (some centres undefined)	nt	10	-2	3	nt	nt	nt
Cc1cc(C(=O)OCC(=O)Nc2cccc(F)c2)c(C)n1C1CC1	nt	9	65*	1	4	6	51*
O=P(Oc1ccccc1)(Oc1ccccc1)C(O)c1ccc(Cl)cc1 (centres undefined)	-3	3	14	2	2	8	nt
Cc1cc(/C=C2\C(=O)NC(=O)N(c3cccc(F)c3)C2=O)c(C)n1-c1ccc(C(=O)O)c(Cl)c1	-2	6	8	0	0	8	nt
Cc1cc(OCC(=O)N2CCC(C(N)=O)CC2)c2c3c(c(=O)oc2c1)CCCC3	0	3	-3	4	2	2	nt
Cc1ccccc1-n1c(C)cc(/C=C2/C(=O)NC(=O)N(Cc3ccco3)C2=O)c1C	2	15	42*	3	1	6	46*
COc1cc2c(cc1OC)C1[C@H]3C(=CC[C@H]1OC2O)CCN3C (some centres undefined)	nt	6	0	3	nt	-4	nt
CCN1C[C@@]2(COC)C3[C@@H](OC)[C@H]4[C@@H]1[C@@]3(C1C[C@@]3(O)[C@H](OC(=O)c5ccccc5)C1[C@]4(OC(C)=O)[C@@H](O)[C@H]3OC)[C@@H](OC)C[C@H]2O (some centres undefined)	-3	nt	nt	nt	0	4	nt
